Measured values taken from the supplement of paper PMC10849652.
About 7,900 targets were measured; listed, in parts, are those with a hit and a random draw of the rest. About 0.6% of all pairs of compound and target were hits. Values without a mark were called inactive.

Key:
Test in all cases: log2 fold change, soluble protein after heating vs DMSO (PISA); higher = thermal stabilisation; K562 cells, 10 uM, 30 min; active = over 0.2 and 3.5 SD of the protein, either way, in both replicates (recomputed)
[1] = compound: COC1=CC=C(C=C1)CN2C=CC3=C2C=C(C=C3)C(=O)NO
Summary of the method: (§1)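 Values are thermal stability changes relative to control samples and are taken from duplicates. They are stated as log2 fold changes. Before quantification by TMTpro 16plex LC-MS/MS with equalised channel sums, K562 cells at 2×10^6 cells/mL were treated with 10 μM compound for 30 min, heated in aliquots for 3 min across 48°C-58°C, pooled, extracted in PBS with 0.5% NP-40 at 4°C, and centrifuged at 21,000xg for 90 min to give the soluble supernatant.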

filanesib = compound: CON(C)C(=O)N1N=C(c2cc(F)ccc2F)S[C@@]1(CCCN)c1ccccc1 [filanesib]
Summary of the method: as §1

zotarolimus = compound: CO[C@H]1C[C@@H]2CC[C@@H](C)[C@@](O)(O2)C(=O)C(=O)N2CCCC[C@H]2C(=O)O[C@H]([C@H](C)C[C@@H]2CC[C@H](n3cnnn3)[C@H](OC)C2)CC(=O)[C@H](C)/C=C(\C)[C@@H](O)[C@@H](OC)C(=O)[C@H](C)C[C@H](C)/C=C/C=C/C=C/1C [zotarolimus]
Summary of the method: as §1

idasanutlin = compound: COc1cc(C(=O)O)ccc1NC(=O)[C@@H]1N[C@@H](CC(C)(C)C)[C@](C#N)(c2ccc(Cl)cc2F)[C@H]1c1cccc(Cl)c1F [idasanutlin]
Summary of the method: as §1

alisertib = compound: COc1cc(Nc2ncc3c(n2)-c2ccc(Cl)cc2C(c2c(F)cccc2OC)=NC3)ccc1C(=O)O [alisertib]
Summary of the method: as §1

[2] = compound: COc1cc2nc(-c3cc(F)ccc3O)nc(N[C@@H]3CNC[C@H]3C(C)(C)O)c2cc1OC
Summary of the method: as §1

gefitinib = compound: COc1cc2ncnc(Nc3ccc(F)c(Cl)c3)c2cc1OCCCN1CCOCC1 [gefitinib]
Summary of the method: as §1

[3] = compound: COc1cccc2cc(-c3nc([C@H]4CC[C@H](C(=O)O)CC4)n4ncnc(N)c34)[nH]c12
Summary of the method: as §1

lapatinib = compound: CS(=O)(=O)CCNCc1ccc(-c2ccc3ncnc(Nc4ccc(OCc5cccc(F)c5)c(Cl)c4)c3c2)o1 [lapatinib]
Summary of the method: as §1

pictilisib = compound: CS(=O)(=O)N1CCN(Cc2cc3nc(-c4cccc5[nH]ncc45)nc(N4CCOCC4)c3s2)CC1 [pictilisib]
Summary of the method: as §1

Sequence of UniProt O95573 (O95573 whole entry, looked up): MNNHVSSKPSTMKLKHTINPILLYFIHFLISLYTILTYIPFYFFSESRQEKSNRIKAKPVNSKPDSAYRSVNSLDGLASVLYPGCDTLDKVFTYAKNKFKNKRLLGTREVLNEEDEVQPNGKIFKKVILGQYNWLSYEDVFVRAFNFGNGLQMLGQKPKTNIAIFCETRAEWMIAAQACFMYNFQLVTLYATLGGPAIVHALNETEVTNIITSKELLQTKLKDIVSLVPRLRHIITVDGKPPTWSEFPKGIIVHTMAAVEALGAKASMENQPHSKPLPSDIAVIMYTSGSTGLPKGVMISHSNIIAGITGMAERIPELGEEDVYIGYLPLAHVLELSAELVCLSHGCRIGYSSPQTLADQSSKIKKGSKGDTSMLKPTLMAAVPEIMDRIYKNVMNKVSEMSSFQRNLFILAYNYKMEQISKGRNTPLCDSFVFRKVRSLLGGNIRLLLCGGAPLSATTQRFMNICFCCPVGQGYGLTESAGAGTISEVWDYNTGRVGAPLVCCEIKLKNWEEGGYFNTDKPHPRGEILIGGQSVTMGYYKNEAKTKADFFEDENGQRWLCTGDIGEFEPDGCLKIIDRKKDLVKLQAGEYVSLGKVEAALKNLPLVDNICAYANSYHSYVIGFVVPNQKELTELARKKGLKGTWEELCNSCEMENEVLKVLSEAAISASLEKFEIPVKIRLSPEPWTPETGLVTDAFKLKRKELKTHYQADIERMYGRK
Sequence of UniProt P42025 (P42025 whole entry, looked up): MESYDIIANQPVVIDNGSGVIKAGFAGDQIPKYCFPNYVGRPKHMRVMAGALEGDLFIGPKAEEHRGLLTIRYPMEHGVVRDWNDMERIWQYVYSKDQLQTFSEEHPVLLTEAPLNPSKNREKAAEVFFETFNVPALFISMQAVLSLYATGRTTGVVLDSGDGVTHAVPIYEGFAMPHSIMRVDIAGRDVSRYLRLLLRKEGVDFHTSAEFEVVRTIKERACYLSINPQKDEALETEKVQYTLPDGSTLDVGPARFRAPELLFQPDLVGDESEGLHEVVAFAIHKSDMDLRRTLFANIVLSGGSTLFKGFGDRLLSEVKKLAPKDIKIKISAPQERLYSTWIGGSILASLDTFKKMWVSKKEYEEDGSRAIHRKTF
Sequence of UniProt Q8WUW1 (Q8WUW1 whole entry, looked up): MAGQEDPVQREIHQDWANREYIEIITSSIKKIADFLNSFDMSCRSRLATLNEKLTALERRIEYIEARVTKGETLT
Sequence of UniProt O14965 (O14965 whole entry, looked up): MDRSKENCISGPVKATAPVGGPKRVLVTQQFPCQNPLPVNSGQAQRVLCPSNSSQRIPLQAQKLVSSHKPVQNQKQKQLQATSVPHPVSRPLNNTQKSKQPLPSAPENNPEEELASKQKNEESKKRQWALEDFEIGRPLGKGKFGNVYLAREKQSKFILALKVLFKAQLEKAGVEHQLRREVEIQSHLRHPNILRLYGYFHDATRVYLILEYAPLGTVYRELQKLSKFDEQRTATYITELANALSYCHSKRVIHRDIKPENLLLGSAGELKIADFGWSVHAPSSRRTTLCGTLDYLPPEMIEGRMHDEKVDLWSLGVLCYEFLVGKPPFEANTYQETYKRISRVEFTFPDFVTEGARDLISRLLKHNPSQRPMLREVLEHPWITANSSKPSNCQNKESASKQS
Sequence of UniProt Q96P47 (Q96P47 whole entry, looked up): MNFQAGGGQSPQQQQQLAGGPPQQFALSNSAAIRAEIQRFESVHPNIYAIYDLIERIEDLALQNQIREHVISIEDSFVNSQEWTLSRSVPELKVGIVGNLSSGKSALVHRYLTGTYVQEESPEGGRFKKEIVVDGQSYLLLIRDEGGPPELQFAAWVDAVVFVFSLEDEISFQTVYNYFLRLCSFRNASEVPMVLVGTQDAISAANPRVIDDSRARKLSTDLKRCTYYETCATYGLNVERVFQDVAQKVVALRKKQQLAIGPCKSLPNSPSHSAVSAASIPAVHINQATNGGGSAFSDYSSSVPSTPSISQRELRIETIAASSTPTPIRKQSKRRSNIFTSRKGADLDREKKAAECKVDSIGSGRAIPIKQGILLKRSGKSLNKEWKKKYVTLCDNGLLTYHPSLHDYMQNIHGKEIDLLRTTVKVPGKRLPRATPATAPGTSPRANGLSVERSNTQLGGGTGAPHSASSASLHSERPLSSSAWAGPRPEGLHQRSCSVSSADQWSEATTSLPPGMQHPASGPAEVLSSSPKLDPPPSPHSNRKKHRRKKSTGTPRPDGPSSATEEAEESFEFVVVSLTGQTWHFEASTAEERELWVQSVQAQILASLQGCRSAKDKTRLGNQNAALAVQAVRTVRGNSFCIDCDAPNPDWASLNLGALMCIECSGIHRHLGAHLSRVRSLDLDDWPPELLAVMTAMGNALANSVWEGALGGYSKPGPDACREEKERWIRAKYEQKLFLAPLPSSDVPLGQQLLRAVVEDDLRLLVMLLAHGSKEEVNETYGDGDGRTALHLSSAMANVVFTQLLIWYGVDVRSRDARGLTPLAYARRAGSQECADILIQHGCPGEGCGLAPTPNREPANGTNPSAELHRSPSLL
Sequence of UniProt Q13535 (Q13535 whole entry, looked up): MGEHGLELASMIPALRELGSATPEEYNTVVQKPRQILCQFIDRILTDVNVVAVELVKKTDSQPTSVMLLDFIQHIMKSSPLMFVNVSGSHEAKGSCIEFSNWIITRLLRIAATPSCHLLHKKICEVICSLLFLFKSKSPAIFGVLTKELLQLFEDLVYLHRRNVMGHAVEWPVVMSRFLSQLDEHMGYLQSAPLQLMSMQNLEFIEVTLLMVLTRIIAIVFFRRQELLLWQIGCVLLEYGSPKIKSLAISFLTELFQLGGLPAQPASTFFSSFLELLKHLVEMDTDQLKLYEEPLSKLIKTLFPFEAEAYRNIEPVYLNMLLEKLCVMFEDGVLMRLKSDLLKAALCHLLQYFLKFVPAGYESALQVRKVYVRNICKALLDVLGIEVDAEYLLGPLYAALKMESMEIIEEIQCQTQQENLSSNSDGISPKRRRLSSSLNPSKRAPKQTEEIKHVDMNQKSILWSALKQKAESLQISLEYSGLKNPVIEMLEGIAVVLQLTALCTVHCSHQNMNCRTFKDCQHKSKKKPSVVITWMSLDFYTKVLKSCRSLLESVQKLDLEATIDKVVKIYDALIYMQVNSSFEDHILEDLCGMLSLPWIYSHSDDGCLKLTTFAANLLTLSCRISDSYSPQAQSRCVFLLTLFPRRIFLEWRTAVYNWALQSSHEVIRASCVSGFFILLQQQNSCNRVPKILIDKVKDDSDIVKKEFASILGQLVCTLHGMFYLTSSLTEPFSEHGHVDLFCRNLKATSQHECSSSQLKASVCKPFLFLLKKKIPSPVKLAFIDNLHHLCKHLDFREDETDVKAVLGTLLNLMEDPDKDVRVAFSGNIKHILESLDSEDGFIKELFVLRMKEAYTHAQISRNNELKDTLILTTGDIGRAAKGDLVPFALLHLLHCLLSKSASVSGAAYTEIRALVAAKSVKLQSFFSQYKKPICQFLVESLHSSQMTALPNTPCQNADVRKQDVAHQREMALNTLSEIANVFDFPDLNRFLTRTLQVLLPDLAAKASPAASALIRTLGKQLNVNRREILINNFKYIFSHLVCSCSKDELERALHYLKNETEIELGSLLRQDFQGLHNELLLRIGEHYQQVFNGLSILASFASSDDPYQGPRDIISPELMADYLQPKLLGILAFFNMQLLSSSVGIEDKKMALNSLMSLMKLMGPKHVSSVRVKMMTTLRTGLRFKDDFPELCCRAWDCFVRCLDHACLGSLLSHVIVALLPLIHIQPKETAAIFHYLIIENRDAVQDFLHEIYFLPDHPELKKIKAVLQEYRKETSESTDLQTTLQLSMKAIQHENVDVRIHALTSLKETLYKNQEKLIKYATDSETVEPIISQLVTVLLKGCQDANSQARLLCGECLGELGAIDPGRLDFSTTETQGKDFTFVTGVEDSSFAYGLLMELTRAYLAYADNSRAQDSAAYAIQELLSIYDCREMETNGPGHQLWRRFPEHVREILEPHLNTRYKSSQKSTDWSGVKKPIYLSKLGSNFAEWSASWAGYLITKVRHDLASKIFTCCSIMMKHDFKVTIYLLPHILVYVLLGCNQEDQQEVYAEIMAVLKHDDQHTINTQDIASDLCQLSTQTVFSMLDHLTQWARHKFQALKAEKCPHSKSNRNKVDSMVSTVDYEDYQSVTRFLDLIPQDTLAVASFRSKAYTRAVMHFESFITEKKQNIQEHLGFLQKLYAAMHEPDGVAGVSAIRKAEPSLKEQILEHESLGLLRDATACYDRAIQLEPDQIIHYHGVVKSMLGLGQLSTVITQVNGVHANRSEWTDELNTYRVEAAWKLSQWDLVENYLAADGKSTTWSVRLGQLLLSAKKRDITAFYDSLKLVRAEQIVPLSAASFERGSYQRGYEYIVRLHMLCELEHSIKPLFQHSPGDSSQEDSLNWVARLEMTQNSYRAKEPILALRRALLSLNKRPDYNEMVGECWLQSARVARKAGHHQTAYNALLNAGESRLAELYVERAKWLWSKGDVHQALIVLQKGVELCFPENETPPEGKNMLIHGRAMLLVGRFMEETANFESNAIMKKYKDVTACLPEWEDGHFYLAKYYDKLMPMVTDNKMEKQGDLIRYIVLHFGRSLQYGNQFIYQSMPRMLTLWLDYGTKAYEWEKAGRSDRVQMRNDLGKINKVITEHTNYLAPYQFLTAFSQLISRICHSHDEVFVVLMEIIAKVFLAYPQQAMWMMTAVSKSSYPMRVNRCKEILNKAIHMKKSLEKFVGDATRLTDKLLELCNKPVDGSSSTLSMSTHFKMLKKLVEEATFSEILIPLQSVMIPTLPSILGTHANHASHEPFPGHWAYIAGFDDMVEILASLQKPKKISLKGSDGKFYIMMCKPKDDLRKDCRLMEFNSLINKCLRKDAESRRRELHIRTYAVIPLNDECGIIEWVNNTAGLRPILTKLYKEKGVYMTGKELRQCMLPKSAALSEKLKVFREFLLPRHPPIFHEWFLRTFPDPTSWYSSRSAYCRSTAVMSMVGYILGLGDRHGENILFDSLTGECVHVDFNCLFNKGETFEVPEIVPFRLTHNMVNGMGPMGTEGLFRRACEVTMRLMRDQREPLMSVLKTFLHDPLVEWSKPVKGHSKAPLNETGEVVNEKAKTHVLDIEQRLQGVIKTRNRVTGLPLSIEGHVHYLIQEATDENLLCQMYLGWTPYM

Target	log2 fold change [1]	log2 fold change (filanesib)	log2 fold change (zotarolimus)	log2 fold change (idasanutlin)	log2 fold change (alisertib)	log2 fold change [2]	log2 fold change (gefitinib)	log2 fold change [3]	log2 fold change (lapatinib)	log2 fold change (pictilisib)
AFG1L (UniProt Q8WV93)	-0.17	-0.239	0.018	0.016	-0.065	-0.18	-0.012	0.107	0.041	
AMFR (UniProt Q9UKV5)	-0.048	-0.066	-0.017	0.037	-0.012	-0.136	0.071	0.016	0.003	-0.093
ATR (UniProt Q13535)	-0.267 (active)	0.019	0.057	-0.067	-0.05	0.031	0.019	0	0.039	0.112
APOB (UniProt P04114)	0.034	-0.86 (active)	-0.013	-0.039	0	-0.384	-0.129	0.164	-0.352	0.078
ANP32E (UniProt Q9BTT0)	0.027	0.011	0.066	0.061	0.045	-0.039	0.021	-0.027	-0.011	0.06
APAF1 (UniProt O14727)	-0.023	-0.066	-0.03	-0.068	0.08	0.279	-0.163	0.09	0.369	-0.04
APPL1 (UniProt Q9UKG1)	-0.024	0.069	0.018	-0.076	-0.001	0.079	-0.106	-0.023	-0.025	0.033
ABCC5 (UniProt O15440)	-0.026	0.001	-0.02	0.017	-0.026	0.053	0.089	-0.05	0	-0.037
BOP1 (UniProt Q14137)	-0.059	0.161	0.054	0.077	-0.131	-0.085	0.017	-0.012	-0.034	0
ACP1 isoform 2 (UniProt P24666)	0.029	0.095	0.009	0.028	0.094	0.036	0.045	-0.077	0.014	0.055
ABHD16A (UniProt O95870)	0.051	0.067	0.204	-0.042	-0.049	0.347 (active)	0.158	-0.039	0.235	0.018
BRK1 isoform 2 (UniProt Q8WUW1)	0.113	0.127	-0.049	0.031	-0.076	-0.07	0.05	-0.041	-0.032	0.018
ATAD3A isoform 2 (UniProt Q9NVI7)	-0.029	-0.005	-0.053	0.073	-0.006	-0.116	-0.199	0.001	-0.029	-0.185
AAR2 (UniProt Q9Y312)	0.022	0.111	0.042	0.002	-0.129	0.104	0.075	0.058	-0.005	-0.082
ALG5 (UniProt Q9Y673)	0	-0.054	0.039	-0.139	0.675	0.095	0.023	0.013	0.046	0.075
ATF7 isoform 6 (UniProt P17544)	0.04	0.417	0.03	0.084	-0.007	-0.004	0.09	0.09	0.121	

Target	log2 fold change [1]	log2 fold change (filanesib)	log2 fold change (zotarolimus)	log2 fold change (idasanutlin)	log2 fold change (alisertib)	log2 fold change [2]	log2 fold change (gefitinib)	log2 fold change [3]	log2 fold change (lapatinib)	log2 fold change (pictilisib)
AUP1 (UniProt Q9Y679)	-0.069	-0.269 (active)	-0.014	-0.022	-0.013	-0.163	-0.034	0.022	-0.007	-0.059
ACTR1B (UniProt P42025)	0.084	0.044	-0.026	-0.136	-0.163	0.008	0.04	0.073	-0.104	0.127
AGAP3 isoform 4 (UniProt Q96P47)	-0.051	0.24	-0.02	0.12	-0.073	0.079	0.28	-0.1	0.038	
ALDH1B1 (UniProt P30837)	0.051	-0.1	0.029	-0.122	-0.045	-0.009	0.091	0.075	-0.003	0.062
AURKA (UniProt O14965)	0.021	0.009	-0.021	-0.095	1.36 (active)	0.048	-0.03	0.01	0.025	0.055
ACSL3 (UniProt O95573)	0.126	-0.045	0.019	-0.127	0.026	0.046	0.021	0.037	0	0.022
AHCYL1 (UniProt O43865)	0.015	-0.05	-0.017	-0.056	-0.087	0.046	0.029	0.093	0.014	0.126
ACSF3 (UniProt Q4G176)	-0.099	-0.045	-0.01	0.051	0.001	-0.053	-0.096	0.054	-0.004	0.064
ATP6V1F isoform 2 (UniProt Q16864)	0.126	0.162	0.036	0.095	-0.158	-0.151	0.019	0.021	-0.112	-0.054
ALKBH5 (UniProt Q6P6C2)	0.124	0.001	-0.067	0.016	-0.12	0.044	0.023	-0.138	-0.008	0.094
ACP1 (UniProt P24666)	0.008	-0.047	-0.039	-0.078	0.029	0.056	0.003	-0.086	-0.073	-0.062
ALDH18A1 (UniProt P54886)	-0.024	-0.01	0.045	-0.233	-0.09	0.215	-0.18	0.067	-0.652 (active)	-0.101
ANGEL1 (UniProt Q9UNK9)	0.024									
AP4S1 (UniProt Q9Y587)	-0.039	0.029	0.126	-0.061	-0.098	-0.002	-0.083	0.036	-0.047	
ACAD9 (UniProt Q9H845)	-0.005	-0.069	-0.017	0.017	-0.012	0.03	0.016	0.083	-0.015	0.082
